Drawing on PubChem BioAssay (EPA / NIEHS), this text covers outcome and AC50 for 37 compounds.

Molecules are shown by their SMILES. Inconclusive results are not listed. Activity calls are given as the source filed them. Rule for the calls, unless noted: active = hit-call score of the fitted dose curve at least 0.9, where 1 is the maximum; inconclusive = response in the unintended direction; inactive = score below 0.9.

Broadly, the AC50 is the concentration giving half of the maximal activity seen.

In experiment [1] the target is Cellular tumor antigen p53 (Homo sapiens) (UniProt P04637). Briefly: TOX21_p53_BLA_p3_ratio: Tox21 HCT-116 p53 Agonism Beta-lactamase Assay, Ratio, Phase 3 (AID 2283596). An outline of the steps:
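HCT116 p53-bla cells (4000/well) given compound in DMSO (217-fold dilution) after 5 h, incubated 16 h at 37C. CCF4-AM substrate 2 h at room temperature; 460/530 nm emission ratio, gain fitted against DMSO.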

Experiment [2] has the same target. Briefly: TOX21_p53_BLA_p5_ratio: Tox21 HCT-116 p53 Agonism Beta-lactamase Assay, Ratio, Phase 5 (AID 2283599). The essentials: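 HCT-116 cells carrying a p53-inducible beta-lactamase reporter were seeded at 4000 cells/well and dosed after 5 h with compound in DMSO (217-fold dilution). After 16 h at 37C, CCF4-AM substrate was added for 2 h, and the 460/530 nm emission ratio was scored as gain-of-signal versus DMSO.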

Experiment [3] is described as follows: TOX21_p53_BLA_p5_viability: Viability Assessment in the Tox21 HCT-116 p53 Agonism Beta-lactamase Assay, Phase 5 (AID 2283600). An outline of the steps: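 Compounds, pinned from DMSO at 217-fold dilution, were left on the cells for 16 h. The viability endpoint was ATP content measured by CellTiter-Glo luminescence, where falling signal reflects cytotoxicity.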

Experiment [4] in a line: TOX21_p53_BLA_p4_viability: Viability Assessment in the Tox21 HCT-116 p53 Agonism Beta-lactamase Assay, Phase 4 (AID 2283597).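 Note: hits lower the luminescence signal meaning cytotoxicity.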 An outline of the steps: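 We seeded HCT116 p53 reporter cells at 4000/well and waited 5 h. We then added compounds in DMSO at a 217-fold dilution and incubated for 16 h. Viability was read as CellTiter-Glo luminescence after 30 min at RT.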
The target in experiment [5] is Cellular tumor antigen p53 (Homo sapiens) (UniProt P04637). The experiment is described as follows: TOX21_p53_BLA_p4_ratio: Tox21 HCT-116 p53 Agonism Beta-lactamase Assay, Ratio, Phase 4 (AID 2283601). An outline of the steps: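 HCT116 cells carrying an inducible beta-lactamase reporter were plated at 4000 cells/well, rested 5 h, then exposed to compounds in DMSO (217-fold dilution) for 16 h at 37C. CCF4-AM substrate was loaded 2 h at room temperature; 460/530 nm emission ratio scored gain-of-signal versus DMSO.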
Chain of Cellular tumor antigen p53 (Homo sapiens) (P04637 whole entry, looked up): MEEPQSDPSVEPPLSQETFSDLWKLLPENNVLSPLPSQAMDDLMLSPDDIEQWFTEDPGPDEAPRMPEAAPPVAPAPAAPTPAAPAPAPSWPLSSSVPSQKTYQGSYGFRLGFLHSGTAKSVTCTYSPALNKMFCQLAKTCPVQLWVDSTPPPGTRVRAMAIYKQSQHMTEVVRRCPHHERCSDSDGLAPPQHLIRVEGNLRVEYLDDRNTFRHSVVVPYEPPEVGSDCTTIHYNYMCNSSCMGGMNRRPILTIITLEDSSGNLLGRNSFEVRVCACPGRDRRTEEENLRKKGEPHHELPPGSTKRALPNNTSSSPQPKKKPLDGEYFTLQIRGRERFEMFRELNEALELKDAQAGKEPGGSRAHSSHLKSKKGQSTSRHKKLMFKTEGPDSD

Experiment [6] deals with THRA (gene 7067) (UniProt P10827). The experiment is described as follows: TOX21_TRA_COA_Agonist_Followup_ratio: Tox21 Thyroid Hormone Receptor alpha Agonism through Coactivator Recruitment Follow-Up Assay, Ratio (AID 2283948; active = hit-call score of the fitted dose curve at least 0.9, where 1 is the maximum; inactive = score below 0.9). The essentials:
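GST-TRa LBD 2.5 nM + 0.10% BSA + cpd; add fluorescein-SRC-2 200 nM, Tb-anti-GST 2 nM. TR-FRET ex 340, em 520/495 ratio. Norm: DMSO 0%, T3 100%; gain-of-signal fit.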

Experiment [7] deals with THRB (gene 7068) (UniProt P10828). The experiment is described as follows: TOX21_TRB_BLA_Agonist_Followup_ratio: Tox21 Thyroid Hormone Receptor beta Agonism Beta-lactamase (BLA) Follow-Up Assay, Ratio (AID 2283954). An outline of the steps: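 Human TRβ LBD–GAL4 DBD fusion in GeneBLAzer UAS-bla HEK293T cells; 11 concentrations in triplicate, 18 h at 37°C/5% CO2, T3 as agonist control. CCF4-AM substrate 2 h at room temperature; 460:530 nm ratio fitted for gain of signal versus DMSO.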
Chain of THRB (gene 7068) (P10828 whole entry, looked up, the tested form may be a part): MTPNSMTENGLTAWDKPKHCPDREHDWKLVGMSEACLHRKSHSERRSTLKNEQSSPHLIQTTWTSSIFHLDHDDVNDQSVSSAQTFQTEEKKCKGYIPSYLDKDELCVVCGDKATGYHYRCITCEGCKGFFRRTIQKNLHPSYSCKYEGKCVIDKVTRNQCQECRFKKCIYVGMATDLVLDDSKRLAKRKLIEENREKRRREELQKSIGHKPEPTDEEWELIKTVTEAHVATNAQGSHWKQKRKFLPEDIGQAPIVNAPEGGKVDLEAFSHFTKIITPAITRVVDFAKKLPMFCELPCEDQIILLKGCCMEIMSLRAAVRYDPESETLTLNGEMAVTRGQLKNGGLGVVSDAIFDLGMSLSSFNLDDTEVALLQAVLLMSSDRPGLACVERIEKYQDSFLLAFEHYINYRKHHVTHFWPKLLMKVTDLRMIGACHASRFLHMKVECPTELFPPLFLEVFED

Experiment [8] has the same target. The experiment is described as follows: TOX21_TRB_COA_Agonist_Followup_ratio: Tox21 Thyroid Hormone Receptor beta Agonism through Coactivator Recruitment Follow-Up Assay, Ratio (AID 2283963; active = hit-call score of the fitted dose curve at least 0.9, where 1 is the maximum; inactive = score below 0.9). The essentials: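 First, the GST-fused TRβ ligand-binding domain (5.0 nM) was incubated with test compound in 0.10% BSA. Next, fluorescein-tagged SRC-2 peptide (200 nM) and terbium anti-GST antibody (2 nM) were added. Finally, TR-FRET emission ratios were normalized against DMSO and T3 controls.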

Experiment [9] has as its target Retinoic acid receptor RXR-alpha (Homo sapiens) (UniProt P19793). The experiment is described as follows: TOX21_TR_RXR_BLA_Agonist_Followup_ratio: Tox21 Thyroid Hormone Receptor beta Retinoid X Receptor alpha (RXRa) Agonism Beta-lactamase (BLA) Follow-Up Assay, Ratio (AID 2283968). An outline of the steps: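 HEK293T RXRa-bla, qHTS; cpd 11-pt conc. in triplicate, 16 h 37C/5% CO2; CCF4-AM 2 h RT; ratio 460:530 nm; agonist direction vs DMSO; 9-cis retinoic acid as positive control.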

A short description of experiment [10]: CCTE_Harrill_HTTr_Viability_MCF7: CCTE's 6-hour Cell Viability Assessment for the High-Throughput Transcriptomics (HTTr) Platform, in MCF-7 cells cultured in DMEM + 10% fetal bovine serum, Harrill Lab (AID 2284010; active = hit-call score of the fitted dose curve at least 0.9, where 1 is the maximum; inactive = score below 0.9). The essentials:
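Cells were dosed with chemicals in an eight-point dilution series, imaged 6 hours later for propidium iodide uptake, and the endpoint was analyzed by bidirectional fitting against DMSO as negative control.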

Experiment [11] in a line: CCTE_Harrill_HTTr_Apoptosis_MCF7: CCTE's 6-hour Apoptosis Assessment for the High-Throughput Transcriptomics (HTTr) Platform, in MCF-7 cells cultured in DMEM + 10% fetal bovine serum, Harrill Lab (AID 2284011; active = hit-call score of the fitted dose curve at least 0.9, where 1 is the maximum; inactive = score below 0.9). The essentials:
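Read-out: CellEvent Caspase 3/7 Green signal by high content imaging, gain-of-signal indicating apoptosis. MCF-7 cells, DMEM + 10% FBS, eight-point dilution series, 6 h exposure. Curves fitted bidirectionally relative to DMSO negative control.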

A short description of experiment [12]: CCTE_Harrill_HTTr_CellCount_MCF7: CCTE's Cell Proliferation Assessment for the High-Throughput Transcriptomics (HTTr) Platform, Harrill Lab (AID 2284012).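 Note: count of Hoechst-stained nuclei per well by high-content imaging in MCF-7 cells; cells exposed to compound for six hours; intended direction is loss of nuclei count meaning fewer cells.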 The essentials:
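Chemicals in eight-point dilution series are added to MCF-7 cells for six hours, nuclei are stained with Hoechst and imaged, and per-well nuclei counts are fitted in both directions relative to DMSO controls.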

Chain of THRA (gene 7067) (P10827 whole entry, looked up, the tested form may be a part): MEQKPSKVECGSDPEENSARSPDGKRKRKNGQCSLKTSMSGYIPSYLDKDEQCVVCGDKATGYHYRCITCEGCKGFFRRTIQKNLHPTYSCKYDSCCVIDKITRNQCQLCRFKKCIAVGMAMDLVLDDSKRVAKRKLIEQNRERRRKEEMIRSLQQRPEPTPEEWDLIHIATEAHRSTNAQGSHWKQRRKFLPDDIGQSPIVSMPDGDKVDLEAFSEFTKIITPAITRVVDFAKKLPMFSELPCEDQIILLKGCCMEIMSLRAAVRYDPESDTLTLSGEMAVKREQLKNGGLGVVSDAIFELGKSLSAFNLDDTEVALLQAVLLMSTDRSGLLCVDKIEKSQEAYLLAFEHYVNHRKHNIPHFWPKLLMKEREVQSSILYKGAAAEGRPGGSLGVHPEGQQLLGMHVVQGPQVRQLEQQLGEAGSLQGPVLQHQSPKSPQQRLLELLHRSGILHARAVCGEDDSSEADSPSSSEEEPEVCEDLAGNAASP
Chain of Retinoic acid receptor RXR-alpha (Homo sapiens) (P19793 whole entry, looked up): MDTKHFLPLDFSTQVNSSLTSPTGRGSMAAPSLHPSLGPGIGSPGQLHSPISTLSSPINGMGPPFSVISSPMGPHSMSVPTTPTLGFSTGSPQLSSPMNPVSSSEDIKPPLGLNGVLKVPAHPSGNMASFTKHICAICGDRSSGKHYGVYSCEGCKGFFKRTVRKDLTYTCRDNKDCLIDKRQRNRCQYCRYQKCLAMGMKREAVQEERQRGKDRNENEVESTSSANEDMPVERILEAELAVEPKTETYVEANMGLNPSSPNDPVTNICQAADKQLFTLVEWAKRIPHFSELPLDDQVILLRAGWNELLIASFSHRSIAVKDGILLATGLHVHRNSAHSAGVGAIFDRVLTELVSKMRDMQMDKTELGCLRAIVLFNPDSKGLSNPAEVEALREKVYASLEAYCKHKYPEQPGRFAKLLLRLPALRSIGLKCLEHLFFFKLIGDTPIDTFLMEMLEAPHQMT

Take `CC[C@H]1OC(=O)C[C@@H](O)[C@H](C)[C@@H](O[C@@H]2O[C@H](C)[C@@H](O)[C@H](N(C)C)[C@H]2O)[C@@H](CCN2C[C@H](C)C[C@H](C)C2)C[C@@H](C)C(=O)/C=C/C(C)=C/[C@@H]1CO[C@@H]1O[C@H](C)[C@@H](O)[C@@H](OC)[C@H]1OC`: the outcome in [1], in [2] and in experiment [3] was inactive.
`O=C(O)[C@H]1/C(=C/CO)O[C@@H]2CC(=O)N21`: the result in [1], in experiment [4], in experiment [2] and in [5] was inactive.
On to `CC(Oc1ccccc1)C(=O)N[C@@H]1C(=O)N2[C@@H]1SC(C)(C)[C@@H]2C(=O)O` (some centres not stated), for which the result in experiment [1], in [2], in experiment [3] and in [5] was inactive.
In the case of `NS(=O)(=O)c1ccccc1Cl`, the result in experiment [1], in experiment [4], in experiment [3] and in [5] was inactive.
Consider `O=C(O)CCCCCCC(=O)O`, for which the outcome in experiment [1], in [4], in [2] and in experiment [5] was inactive.
As to `O=C1CCN(c2ccccc2)N1`, the outcome in experiment [1], in [4] and in experiment [3] was inactive.
For `CCOC(=O)c1ccc(OC(=O)CCCCCN=C(N)N)cc1`, the result in [1], in experiment [2] and in [3] was inactive.
With `CC1CCCC(C)N1NC(=O)c1ccc(Cl)c(S(N)(=O)=O)c1` (configuration not stated), the outcome in experiment [1], in [2] and in experiment [3] was inactive.
On to `Nc1nc(N)c(-c2ccccc2)s1`, for which the result in experiment [1], in experiment [4], in experiment [2], in [3] and in [5] was inactive.
Take `NC(=O)OC[C@@H]1[C@H](NC(=O)/C(=N\OCC(=O)O)c2csc(N)n2)C(=O)N1S(=O)(=O)O`: the outcome in [1], in experiment [2], in experiment [3] and in experiment [5] was inactive.
Consider `CCN(CC)C(=O)[C@]1(c2ccccc2)C[C@@H]1CN`, for which the result in experiment [1], in experiment [4], in [2], in [3] and in [5] was inactive.
`O=C(CCN1CCN(CCO)CC1)N1c2ccccc2Sc2ccc(C(F)(F)F)cc21`: the result in experiment [1], in experiment [4], in experiment [2] and in experiment [5] was inactive.
As for `CC#CCC(C)[C@H](O)/C=C/[C@@H]1[C@H]2C/C(=C/CCCC(=O)O)C[C@H]2C[C@H]1O` (some centres not stated), the outcome in experiment [1], in [4] and in experiment [5] was inactive.
`C[N+]1(C)CCN(CC(O)(c2ccccc2)C2CCCCC2)CC1` (configuration not stated): the outcome in [1], in experiment [4] and in experiment [3] was inactive.
With `C=C1[C@H](CO)[C@@H](O)C[C@@H]1n1cnc2c(=O)[nH]c(N)nc21`, the result in experiment [1], in experiment [4], in experiment [3] and in experiment [5] was inactive.
Consider `C/C(=C\C(=O)OCCCCCCCCC(=O)O)C[C@@H]1OC[C@H](C[C@@H]2O[C@H]2[C@@H](C)[C@H](C)O)[C@@H](O)[C@H]1O`, for which the result in experiment [1], in [4], in [2], in experiment [3] and in [5] was inactive.
As for `CCCCOCCCC`, the outcome in experiment [1], in experiment [4], in experiment [3] and in experiment [5] was inactive.
In the case of `CC(=O)c1ccc2ccc3ccccc3c2c1`, the outcome in experiment [1] and in experiment [4] was inactive. Moreover, the AC50 in [2] was 80.9 µM (active); in experiment [5] it was 78.9 µM (active).
For the compound `CO[C@H]1[C@@H](O)[C@H](N)[C@@H](O[C@H]2O[C@H]([C@H](C)N)CC[C@H]2N)[C@H](O)[C@@H]1N(C)C(=O)CN`, the result in experiment [1], in experiment [4], in [3] and in [5] was inactive.
On to `COc1ccc2c(c1OC)C(=O)O[C@@H]2[C@H]1c2c(cc3c(c2OC)OCO3)CCN1C`, for which the result in [1], in experiment [4], in experiment [2] and in experiment [5] was inactive.
Take `CCCCCC(C)N` (configuration not stated): the result in experiment [1], in experiment [4], in experiment [2], in [3] and in [5] was inactive.
As for `O=C(c1ccc(F)cc1)C1CCN(CCn2c(=S)[nH]c3ccccc3c2=O)CC1`, the result in experiment [1], in experiment [4], in experiment [2], in experiment [3] and in [5] was inactive.
As to `CCN(CCCc1ccccc1)CCCc1ccccc1`, the outcome in [1], in experiment [4], in [3] and in experiment [5] was inactive.
Take `CC(C)C[C@H](NC(=O)[C@@H](Cc1c[nH]c2ccccc12)NC(=O)[C@H](Cc1ccc(O)cc1)NC(=O)[C@H](CO)NC(=O)[C@H](Cc1c[nH]c2ccccc12)NC(=O)[C@H](Cc1cnc[nH]1)NC(=O)[C@@H]1CCC(=O)N1)C(=O)N[C@@H](CCCN=C(N)N)C(=O)N1CCC[C@@H]1C(=O)NCC(N)=O`: the outcome in experiment [1], in experiment [2], in experiment [3] and in [5] was inactive.
Take `CCCCCC/C=C/C(=O)OC`: the outcome in experiment [1] and in [2] was inactive.
As for `O=C(O)CCNC(=O)c1ccccc1`, the AC50 in experiment [6] is 15.2 µM (active); in experiment [7], 12.6 µM (active); in experiment [8] it was 16.1 µM (active). In addition, the result in [9] was inactive.
In the case of `CCCCCCCC/C=C\CCCCCCCC(=O)OC`, the result in [10], in [11] and in [12] was inactive.
Turning to `Cc1ccc(C=O)cc1C`, the outcome in experiment [4], in experiment [2] and in [3] was inactive.
As for `Fc1ccccc1-c1ccccc1`, the compound was called inactive in experiment [4], in experiment [2] and in experiment [3].
As for `COc1ccc([C@@H]2CC(=O)c3c(O)cc(O[C@@H]4O[C@H](CO[C@@H]5O[C@@H](C)[C@H](O)[C@@H](O)[C@H]5O)[C@@H](O)[C@H](O)[C@H]4O)cc3O2)cc1O`, the outcome in experiment [4], in experiment [2], in experiment [3] and in [5] was inactive.
For the compound `O=C(OC1C[C@@H]2CC3C[C@H](C1)N2CC3=O)c1c[nH]c2ccccc12` (some centres not stated), the compound was called inactive in experiment [4] and in experiment [3].
As for `Cc1ccc(C(=O)Nc2ccc(S(=O)(=O)O)c3cc(S(=O)(=O)O)cc(S(=O)(=O)O)c23)cc1NC(=O)c1cccc(NC(=O)Nc2cccc(C(=O)Nc3cc(C(=O)Nc4ccc(S(=O)(=O)O)c5cc(S(=O)(=O)O)cc(S(=O)(=O)O)c45)ccc3C)c2)c1`, the compound was classed as inactive in experiment [4], in [3] and in experiment [5].
In the case of `Cn1nnnc1SCC1=C(C(=O)O)N2C(=O)[C@@H](NC(=O)[C@H](O)c3ccccc3)[C@H]2SC1`, the outcome in experiment [4], in experiment [2], in [3] and in experiment [5] was inactive.
On to `CCC(=O)CC`, for which the result in experiment [4] and in experiment [3] was inactive.
Take `Cc1onc(-c2c(Cl)cccc2Cl)c1C(=O)N[C@@H]1C(=O)N2[C@@H]1SC(C)(C)[C@@H]2C(=O)O`: the compound was classed as inactive in experiment [4] and in experiment [3].
Regarding `Nc1c(Cl)cc(Cl)cc1Cl`, the call in [4], in [2] and in experiment [5] was inactive.
For `CCCCCCCCCCCCOCCCN`, the compound was called inactive in experiment [4] and in experiment [5].
